High-throughput results from PubChem BioAssay.
The list is not random: actives were taken first. Their share in the collection is about 3.5%.
BoNT F protease = BoNT/F light chain protease inhibitors, primary screen, biochemical, flow cytometry, MLPCN library. inhibition, % at 10 µM. AID 588497, 2011. Multiplex microsphere protease cleavage assay. Botulinum neurotoxin type F light chain protease (Clostridium botulinum). 360,000 compounds, 0.22% hits; in the data active means inhibition above about 35%, passing the limit was not always enough; inconclusive means no clear call, values can overlap the other calls
Autofluor counter = compound fluorescence in toxin protease inhibitor counterscreen; compound autofluorescence counterscreen, microsphere flow cytometry; stronger effect = higher value; 360,000 compounds, 3.1% hits; fluorescence intensity (concentration not given with the values); in the data active means fluorescence intensity above about 16000; inconclusive means no clear call, values can overlap the other calls
BoNT A protease = BoNT/A light chain protease inhibitors, primary screen, biochemical, flow cytometry, MLPCN library | Botulinum neurotoxin type A light chain protease (Clostridium botulinum A str. ATCC 3502) | multiplex microsphere protease substrate cleavage | inhibition, % at 10 µM | 360,000 compounds, 0.17% hits | AID 588499, 2011
Anthrax LF prot = Bacillus anthracis LF protease inhibitors, primary screen, biochemical, multiplex microsphere, MLPCN library; Lethal factor (Bacillus anthracis), P15917; multiplex microsphere protease cleavage assay; inhibition, % at 10 µM; 360,000 compounds, 0.12% hits; AID 588501, 2011
Hits are given with their value; n = inactive; u = inconclusive. Unless noted, no stated cut-off is given here; in the data, active means inhibition above about 30%; inconclusive means no clear call, values can overlap the other calls; inactive means below that.

SMILES	BoNT F protease	Autofluor counter	BoNT A protease	Anthrax LF prot
C(=NN1CCCCCC1)c1ccc2c(c1)OCO2	n	n	n	n
CCCCc1ccc(NC=C2C(=O)OC3(CCCCC3)OC2=O)cc1	n	n	n	n
CC(C)(C)NC1=CC(=O)OC12CCCCC2	n	23197	n	n
O=C1CC(N2CCC(c3nc4ccccc4o3)CC2)C(=O)N1c1cc(Cl)cc(Cl)c1 (stereo not drawn)	n	22844	n	n
Cc1ccc(CCN2CCN=C2Nc2ccccc2)cc1	n	n	n	n
CCSc1ccccc1C(=O)NCc1ccc(S(N)(=O)=O)cc1	n	23721	n	n
COc1ccc(NC(=O)C2(C)CCN2C(=O)C(C)C)cc1F (stereo not drawn)	n	n	n	n
O=C(Nc1ccc(F)cc1F)c1ccc(-n2cncn2)nc1	n	21818	u	n
O=C(c1ccc2nc3ccc(Cl)cc3c(=O)n2c1)N1CCOCC1	n	21084	n	n
Cc1cc(Cl)cc(Br)c1OCCCN1C(=O)NC(C)(C)C1=O	n	20662	n	n
Cc1ccccc1OCc1nc2ccc(S(=O)(=O)N3CCOCC3)cc2[nH]1	n	22238	n	n
CCc1nc2c(OCc3ccccc3C(=O)OC)cccn2c1N(C)C(=O)c1cccc(OC)c1	n	n	n	n
CCCn1c(NC(=O)c2cccc(S(=O)(=O)N3CCCC3)c2)nc2ccccc21	n	16663	n	n
Nc1cc(S(=O)(=O)N2CCOCC2)ccc1Oc1cccc(Br)c1	n	n	n	n
CCCCCC(=O)Nc1ccc(N2CCN(CC)CC2)c(Cl)c1	n	23051	n	n
O=C(c1ccccc1Cl)N(C(=O)c1ccccc1Cl)c1nccc(-c2cccs2)n1	n	n	n	n
COc1ccc(OCc2nnc(SCC(N)=O)n2-c2ccccc2OC)cc1	n	19312	n	n
CCN(CC)C(=O)C1=C(C)N(CCCOC)C(=O)C(CC(=O)NC(c2ccccc2)c2ccccc2)C1 (stereo not drawn)	n	n	n	n
Cc1cccc(OCC(=O)NNc2c3ccccc3nc3ccccc23)c1	n	21560	n	n
Cc1ccc(S(=O)(=O)NNc2ccccc2)cc1	n	16260	u	n
COc1ccccc1-n1nnnc1SCC(=O)Nc1ccccn1	n	19311	n	n
O=C(Nc1ccc(Nc2ccccc2)cc1)c1cccc(F)c1	n	n	n	n
CN1CCN(c2ccc(CNC(=O)c3ccc(-c4ccc(F)c(F)c4)c4ccoc34)cc2)CC1	n	n	n	n
Cc1cc(Cl)c(S(=O)(=O)Nc2ccon2)cc1OCC(=O)NC1CCCCC1	n	n	n	n
COc1ccccc1C/C(N)=N/OC(=O)COc1cccc2ccccc12	n	21885	n	n
SMILES	BoNT F protease	Autofluor counter	BoNT A protease	Anthrax LF prot
Clc1ccc(OCc2nc(-c3ccccn3)n[nH]2)cc1	n	19968	n	n
O=C(OCc1cn([C@H]2CN(Cc3cccs3)[C@@H](c3ccc(Cl)cc3)C[C@@H]2O)nn1)c1ccccc1	n	n	n	n
CC1(C(=O)NCc2ccccc2)CCC(=O)N1CCOc1ccccc1 (stereo not drawn)	n	n	n	n
CCOC(=O)c1[nH]c(COC(=O)CCOc2ccccc2OC)c(C(=O)OCC)c1C	n	23144	u	n
Cc1ccccc1C(=O)Nc1ccc(S(=O)(=O)Nc2onc(C)c2C)cc1	n	n	n	n
Fc1ccccc1/C=C1\CCCC2=C1Nc1nnnn1C2c1ccccc1F (stereo not drawn)	n	22685	n	n
O=C(c1ccccc1)c1nc2c(n1O)CCCCC2	n	n	n	n
CCOC(=O)N1CCN(C(=O)CCc2c(C)nc3nc(C)nn3c2C)CC1	n	n	n	n
O=C(NC1CCCCC1)C(c1ccco1)N(C(=O)c1csnn1)c1ccc(Cl)cc1 (stereo not drawn)	n	n	n	n
CC1(C)CC(=O)C2=C(C1)N(CC1CCCO1)C(=O)C2(NC(=O)c1cccnc1)C(F)(F)F (stereo not drawn)	n	17055	n	n
Cn1c(SCC(=O)N2CCCc3ccccc32)nnc1-c1c[nH]c2ccccc12	n	n	n	n
O=C(Nc1ccc(F)cc1F)c1ccc(-n2cccn2)nc1	n	n	n	n
CCCOc1ccc(-c2nc(C#N)c(NCC3CCCO3)o2)cc1 (stereo not drawn)	n	24772	n	n
COc1ccc(OC)c(N(CC(=O)N2CCCC2)S(C)(=O)=O)c1	u	n	n	n
Cc1nc2ccccc2c(=O)n1NC(=O)C1CCCCC1	n	n	n	n
CCOC(=O)/C(=C/C=C1\Sc2cc(OCC)c(OCC)cc2N1CC)C(C)=O	43.7	23889	n	n
N#CCSc1nc2cc(C(=O)N3CCC(C(N)=O)CC3)ccc2c2nc3ccccc3n12	n	20618	n	n
Cc1nnc(SCC(=O)N2CCOCC2)s1	n	19625	u	n
O=C(Nc1nncs1)c1cccc(S(=O)(=O)N2CCOCC2)c1	n	16353	n	n
O=C(C1COc2ccccc2O1)N1CCCC1 (stereo not drawn)	n	20678	u	n
CNC(=O)C12CCC(C)(c3nc4cc(C)c(C)cc4nc31)C2(C)C (stereo not drawn)	n	23268	n	n
O=C(O)CSc1nnc(C2COc3ccccc3O2)n1-c1ccccc1 (stereo not drawn)	n	19815	n	n
Cc1cccc(C)c1NC(=S)N/N=C/c1ccc(OCCC(C)C)cc1	n	20711	n	n
CCOc1cc(NC(=S)Nc2cccc(OC)c2)c(OCC)cc1NC(=O)C1CC1	n	23099	n	n
CCCN(C(=O)CSc1ccccc1C(=O)O)C1CCS(=O)(=O)C1 (stereo not drawn)	n	n	n	n
SMILES	BoNT F protease	Autofluor counter	BoNT A protease	Anthrax LF prot
N/C(=N\OC(=O)c1ccc(Cl)c([N+](=O)[O-])c1)c1ccccn1	n	n	n	n
O=C(Nc1ccc(CN2CCCCC2)cc1)c1ccc2c(c1)OCO2	n	20600	n	n
CC1=C(C(=O)OCC2CCCO2)C(c2cccc(C(F)(F)F)c2)C2=C(CC(c3ccco3)CC2=O)N1 (stereo not drawn)	n	21820	n	n
CCOc1ccc(C(=O)Nc2c3c(nn2-c2cccc(Cl)c2)CS(=O)C3)cc1 (stereo not drawn)	n	22721	n	n
O=C(NC(Cc1ccccc1)C(=O)NCCc1ccccn1)c1ccccc1 (stereo not drawn)	n	n	n	n
CCOC(=O)c1c(C)[nH]c(C(=O)COC(=O)C2(C)CC2(Cl)Cl)c1C (stereo not drawn)	n	23186	n	n
CCCCCCCCOC(=O)CCn1[nH]c(=O)c2ccccc2c1=O	n	n	n	n
COc1ccc(-c2nnc(SCC(=O)N3CCC(Cc4ccccc4)CC3)o2)cc1OC	n	22436	n	n
CC1=C(C(=O)OC(C)C)C(c2cccnc2)C2=C(CCCC2=O)N1 (stereo not drawn)	n	n	n	n
